The source of these data is PubChem BioAssay AID1259400 (National Center for Advancing Translational Sciences (NCATS), 2018).

The whole screen tested about 350,000 compounds, of which about 2,100 (0.6%) were called active. Roughly 1% stayed inconclusive and do not appear here. This excerpt belongs to a sample that is enriched for actives. A number with no mark means an inactive call.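 How the source made its calls: active means activity change of -60% or lower, but not beyond a set lower limit; inconclusive means change between -60% and -40%, or beyond the set limit; inactive means change above -40%.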
On the % scale 0 is the no-effect control and ±100 the full control effect.

Sequence of Relaxin receptor 1 (Homo sapiens) (Q9HBX9 whole entry, looked up): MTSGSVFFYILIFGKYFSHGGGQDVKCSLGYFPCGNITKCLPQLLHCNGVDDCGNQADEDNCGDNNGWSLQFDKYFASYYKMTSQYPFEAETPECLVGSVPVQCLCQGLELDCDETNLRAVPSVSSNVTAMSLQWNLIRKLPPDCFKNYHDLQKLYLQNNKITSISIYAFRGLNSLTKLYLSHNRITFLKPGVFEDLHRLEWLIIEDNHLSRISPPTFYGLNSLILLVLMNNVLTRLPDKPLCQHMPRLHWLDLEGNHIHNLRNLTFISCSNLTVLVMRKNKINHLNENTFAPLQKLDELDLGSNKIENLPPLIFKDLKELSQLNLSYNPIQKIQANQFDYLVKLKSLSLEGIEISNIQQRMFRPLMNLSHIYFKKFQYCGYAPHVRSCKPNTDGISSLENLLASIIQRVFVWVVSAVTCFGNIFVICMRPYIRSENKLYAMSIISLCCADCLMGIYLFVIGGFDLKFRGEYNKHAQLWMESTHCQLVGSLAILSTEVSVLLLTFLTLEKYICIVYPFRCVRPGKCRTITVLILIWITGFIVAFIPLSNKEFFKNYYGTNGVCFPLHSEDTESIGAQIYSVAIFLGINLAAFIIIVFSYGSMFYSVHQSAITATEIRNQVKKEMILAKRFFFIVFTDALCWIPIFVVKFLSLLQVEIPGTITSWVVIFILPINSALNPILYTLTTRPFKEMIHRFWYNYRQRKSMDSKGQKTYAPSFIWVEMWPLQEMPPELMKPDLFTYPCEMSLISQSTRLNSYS

This assay addresses Relaxin receptor 1 (Homo sapiens) (UniProt Q9HBX9). Briefly: qHTS Assay for Antagonists of the Relaxin Receptor RXFP1. To be noted: HEK293-RXFP1, relaxin-stimulated cAMP HTRF, 30 min; at 57.5 µM; hits give low values. The text has this:
The relaxin hormone is involved in the variety of biological functions in normal tissues and diseases. The role of relaxin is well-established in female reproduction and parturition, mammary gland and endometrial development, maintenance of myometrial quiescence during pregnancy. Relaxin signaling through its G protein-coupled receptor (GPCR) RXFP1 results in ECM remodeling through regulation of collagen deposition, cell invasiveness, proliferation and overall tissue homeostasis. […] Recombinant human relaxin (rhRlx) is currently being tested in clinical trials as a protective agent in congestive heart failure, in treating severe preeclampsia, and as an anti-fibrotic agent in various organs. […] Upon relaxin binding RXFP1 activation leads to the activation of adenylate cyclase (AC) via G?s. cAMP will activate PKA, which phosphorylates many signaling proteins. Thus, detection of cAMP increase is an easy and reliable indication of relaxin receptor activation. To screen for antagonists of the relaxin receptor, a HEK293T cell line stably transfected with RXFP1 was used. RXFP1 activation by relaxin in presence of various concentrations of tested compounds was assayed by changes in cAMP levels as detected with a time-resolved fluorescence energy transfer (TR-FRET) cAMP detection kit.
For the primary screening, we used HTRF(R) (Homogenous Time-Resolved Fluorescence) cAMP HiRange assay (Cisbio Bioassays, 62AM6PEJ). Presence of cAMP in the cell lysate disrupts binding between the Cryptate-labeled anti-cAMP and d2-labeled cAMP pair, leading to a decrease in TR-FRET signal. The libraries were screened at two doses (57microM and 11microM), followed by a confirmation of the hits at 7-point serial dilution in the range of final concentrations [57microM - 78nM]. Data were normalized to the controls for basal activity (buffer only) and 100% activity (5 nM porcine relaxin). The EC50 values were determined from concentration-response data modeled with the standard Hill equation. NCGC Assay Protocol Summary: HiHEK (Hawaiian HEK293 LGR7 stably transfected with human RXFP1) were grown in the following media: DMEM+10%FBS+Pen/Strep + Geneticin (1mg/ml). For the assay, the cells were seeded in DMEM+Pen/Strep (with no serum & selective antibiotics) at 2,100 cells/ 3microl/well with MultiDrop Combi dispenser (Thermo Scientific, Logan, UT) onto white tissue culture treated solid bottom1536-well plates (Greiner #789173-F) and allowed to attach/recover overnight at 37 degrees C, 5% CO2. Next, 23nl/well of compound solutions in DMSO were transferred into wells with a pintool (Kalypsis, San Diego, CA). […] EC80 (relaxin at 50pM final concentration) was dispensed to the rest of the plate except columns 1&2 which were used as a negative control (EC0, buffer only), 1microl/well also. The cells were stimulated by relaxin in the presence of compounds for 30 minutes at 37 degrees C, 5% CO2. The detection reagents were prepared individually by dilution in Lysis buffer (supplied with the assay kit) just prior to dispensing. 1microl/well of cAMP-d2 and 1microl/well anti-cAMP-Eu3+-Cryptate antibodies were added simultaneously with BioRAPTR FRDtrade mark Workstation (Beckman Coulter). The plates were incubated at ambient temperature for 30 minutes and, then, FRET signal was read on Envision plate reader (PerkinElmer, Waltham, MA), at wavelengths 340nm (excitation), 615nm & 665nm (emission of donor and acceptor channels respectively).
As for `COc1ccc(CNC(=O)c2ccc(NC(=O)N3CC4CCCN4c4ccccc43)cc2)cc1` (centres undefined), the activity change, negative = inhibition is -9.24%. The same measure for `Cc1ccc(O)c(NC(=O)c2cc(-c3ccc(F)cc3)no2)c1`: -3.02%; for `COc1ccc(C(=O)NC2CCCc3c2cnn3-c2cccc(C)c2C)c(OC)n1` (centres undefined): -116% (active); for `CCOC(=O)c1c(NC(=O)CSc2nnc(Cc3csc(N)n3)n2C)sc(C)c1C`: -1.84%.

On to `Fc1ccc(Nc2nc(SCc3ccccc3Cl)nc3ccccc23)cc1`, for which the activity change, negative = inhibition was -23.1%. Next, `CC(=O)Nc1cccc(-c2csc(Nc3cccc(C)n3)n2)c1`: -62.8% (active); `O=C(Nc1ccncc1)c1ccccc1[N+](=O)[O-]`: 11.1%; `O=C(NCCN1CCOCC1)c1ccc(/C=C2\Sc3ccccc3N(Cc3ccc(F)cc3)C2=O)cc1`: -82.1% (active). Next, `c1ccc(CCc2ccccn2)cc1`: -14.5%; `CCc1nc2nc(C)cc(Nc3ccc(F)c(Cl)c3)n2n1`: -7.58%. Turning to `CC(C)Cn1c(=O)c2ccccc2n2c(CCC(=O)NCc3ccccn3)nnc12`, the activity change, negative = inhibition is 1.58%.

For the compound `Cc1ccc(NC(=O)CSc2nc3ccccc3c3nc(CCn4cncc4C)nn23)cc1F`, the activity change, negative = inhibition was -6.58%.

Turning to `Cc1ccc(Nc2c(-c3ccc(N(C)C)cc3)nc3nc[nH]n23)cc1`, the activity change, negative = inhibition is -4.77%. Next, `CN(C)C(=O)COC(=O)c1cccc(S(=O)(=O)N2CC3(C)CC2CC(C)(C)C3)c1` (centres undefined): 8.67%; `COc1ccc(OC)c(NC(=O)/C=C/c2ccc(C)o2)c1`: -0.228%; `CCOc1ccc(NC(=O)c2c(NCc3cccc(OC)c3OC)sc3c2CCC3)cc1`: -17.6%. As to `Cc1c(Cl)cccc1-c1ccc(CNCCCSc2nnnn2C)o1`, the activity change, negative = inhibition is -6.68%. Next, `Cc1cccc(CS(=O)(=O)c2ncc(Cl)c(C(=O)Nc3ccc(F)cc3)n2)c1`: -95.9% (active); `O=C(CCOc1ccccc1)N(Cc1cccnc1)c1nc2ccc(Cl)cc2s1`: 0.968%. Next, `CCc1ccccc1NC(=O)c1sc2nc3c(cc2c1N)CN(Cc1ccccc1)CC3`: -0.166%; `Cc1ccc(SCc2c(C(=O)N/N=C/c3cccnc3)nnn2-c2nonc2N)cc1`: -106% (active).

Consider `O=C1Cc2cc(S(=O)(=O)Nc3ccc(OC(F)(F)F)cc3)cc3c2N1CCC3`, for which the activity change, negative = inhibition is -19.8%. For the compound `Cn1cccc1/C=C1\SC(=S)N(NC(=O)c2ccc(Cl)cc2)C1=O`, the activity change, negative = inhibition is -8.62%. As for `O=C(COc1ccc(Cl)cc1)N(Cc1ccco1)Cc1ccco1`, the activity change, negative = inhibition is -34.6%. Next, `O=c1oc2ccccc2cc1-c1csc(Nc2ccc(O)cc2)n1`: -97% (active).

As to `Cc1ccccc1NC(=S)NC(=O)Cc1ccc(Cl)cc1`, the activity change, negative = inhibition was -24.7%.

With `O=c1c(=O)n(Cc2c(F)cccc2Cl)ccn1Cc1ccccc1`, the activity change, negative = inhibition was -0.809%. The same measure for `O=C(NNc1nc(N2CCCC2)nc(N2CCCC2)n1)c1ccccc1`: -63.3% (active); for `Clc1ccc(CSc2nncn3c2cc2occc23)cc1`: -27.8%.
